For 34 compounds, cell count and activation results are on record in PubChem BioAssay AID1961 (Sanford-Burnham Center for Chemical Genomics, 2009).

Assay [1] is described as follows: GPR55 agonists via beta-arrestin recruitment, primary screen, imaging, U2OS cells, beta-arrestin-GFP redistribution (AID 1961).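 Also: U2OS osteosarcoma cells stably expressing GPR55 and beta-arrestin-GFP.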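 As to activation: plate controls were DMSO negative control for no effect and LPI positive control for full effect.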 As to conditions: measured here: cytotoxicity, cells analyzed, at 10 µM. (Recruitment of arrestin is a read-out of receptor activation apart from second messengers.)
In assay [2] the target is G-protein coupled receptor 55 (Homo sapiens) (UniProt Q9Y2T6). The description is as above. As to conditions: at 10 µM, stronger effect = higher value.
G-protein coupled receptor 55 (Homo sapiens), sequence (Q9Y2T6 whole entry, looked up): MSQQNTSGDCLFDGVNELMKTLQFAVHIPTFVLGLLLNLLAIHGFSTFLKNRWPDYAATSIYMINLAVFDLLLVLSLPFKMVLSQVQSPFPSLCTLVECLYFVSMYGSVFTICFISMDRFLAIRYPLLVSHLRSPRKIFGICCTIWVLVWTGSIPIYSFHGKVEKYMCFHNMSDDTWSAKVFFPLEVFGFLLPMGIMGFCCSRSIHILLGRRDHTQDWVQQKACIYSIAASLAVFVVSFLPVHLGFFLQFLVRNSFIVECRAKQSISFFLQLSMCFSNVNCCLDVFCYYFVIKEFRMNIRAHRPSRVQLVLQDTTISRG

SMILES strings stand for the structures. In all, about 290,000 compounds went through this assay and about 140 (0.048%) were called active.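 The calls were made as follows: active = activation above 40% with more than 50 cells counted in the well; inconclusive = wells holding fewer than 50 cells, flagged as toxic or sparse; inactive = the rest.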 The sample as a whole holds a higher share of actives than the screen did.

Turning to `CC(C)c1ccc(/C=C/C(=O)NC2=NCCS2)cc1`, in assay [1], the cell count came to 384 cells. The activation in assay [2] was 0% (inactive).

Turning to `COc1ccc(C(=O)NCC(=O)N/N=C/c2cccnc2)cc1OC`, the cell count in assay [1] came out at 322 cells. Also, in assay [2], the activation is -0.2% (inactive).

On to `Cc1cccc2nc(COc3ccc4ccccc4c3Br)cn12`, for which, in assay [1], the cell count turned out to be 340 cells. Further, the activation in assay [2] was 0.4% (inactive).

For `Cc1ccc(SC[C@H](Cc2ccccc2)N2CCN(CCc3ccccc3)CCC2=O)cc1`, the cell count in assay [1] worked out at 347 cells. Moreover, the activation in assay [2] is -0.1% (inactive).

`COCc1[nH]c(=S)[nH]c(=O)c1C` gave a cell count in assay [1] of 339 cells. In assay [2], the activation is -0.1% (inactive).

In assay [1], `Cc1ccc(NC(=O)CS(=O)CC(=O)NC23CC4CC(CC(C4)C2)C3)cc1` (stereo not drawn) registered a cell count of 322 cells. Besides, the activation in assay [2] was 0% (inactive).

For `O=C(NCc1ccc(F)cc1)C(=O)NCC1OCCCN1S(=O)(=O)c1cccs1` (stereo not drawn), the cell count in assay [1] was 348 cells. The activation in assay [2] is -0.1% (inactive).

In turn, `CC(C)(C)C1=CC=C(C(C)(C)C)C(=O)C1=O` displayed a cell count in assay [1] of 365 cells. The activation in assay [2] is 24.1% (inactive).

Compound `CCS(=O)(=O)N1CCC(C(=O)N2CCc3ccccc3C2)CC1` showed a cell count in assay [1] of 361 cells. Also, the activation in assay [2] is 0% (inactive).

In assay [1], `O=C1c2ccccc2C(=O)N1Cc1cccnc1` yielded a cell count of 406 cells. The activation in assay [2] was -0.2% (inactive).

In the case of `CCOc1ccc2nc(SCC(=O)N3c4ccccc4Sc4ccccc43)c(C#N)cc2c1`, the cell count in assay [1] was 304 cells. For the same compound, in assay [2], the activation was 112% (active).

`CN(C)c1ccnc(Nc2ccccc2)c1C#N`: the cell count in assay [1] is 373 cells. In addition, in assay [2], the activation was 0.3% (inactive).

In the case of `CCCN1C(=O)/C(=C2/C=Cc3ccccc3N2CC)SC1=S`, the cell count in assay [1] was found to be 237 cells. Moreover, the activation in assay [2] is -0.4% (inactive).

In the case of `COc1cccc(NS(=O)(=O)c2ccc3c(c2)NC(=O)C(C)C(=O)N3)c1` (stereo not drawn), the cell count in assay [1] came out at 385 cells. For the same compound, the activation in assay [2] was -0.1% (inactive).

Compound `O=C(O)C1CCCN1C(=O)c1cncc(Br)c1` (stereo not drawn) showed a cell count in assay [1] of 262 cells. In addition, the activation in assay [2] is -0.2% (inactive).

With `COc1ccc(CN2C(=O)c3ccccc3C2=O)cc1`, the cell count in assay [1] is 379 cells. Also, the activation in assay [2] is 0.6% (inactive).

With `N#Cc1ccccc1NC(=O)CC1CCCCC1`, the cell count in assay [1] was found to be 377 cells. In addition, the activation in assay [2] was -0.1% (inactive).

In turn, `COc1cc(OC)cc(C(=O)N2CCN(c3ccccc3F)CC2)c1` displayed a cell count in assay [1] of 328 cells. In assay [2], the activation is -0.2% (inactive).

As to `Cc1nnnn1/C(=C\c1ccccc1)C(=O)OCC(=O)N1CC2(C)CC1CC(C)(C)C2` (stereo not drawn), the cell count in assay [1] is 330 cells. Besides, the activation in assay [2] was 74.3% (active).

As to `CC1CCC(C(C)C)C(OC(=O)Cn2c(-c3ccc(F)cc3)[n+](C)c3ccccc32)C1` (stereo not drawn), the cell count in assay [1] was 272 cells. In assay [2], the activation was 0.6% (inactive).

In assay [1], `CCOC(=O)N1CCN(C(=O)c2ccc3c(c2)N(Cc2cccc(Cl)c2)C(=O)c2ccccc2S3=O)CC1` (stereo not drawn) had a cell count of 331 cells. Further, the activation in assay [2] is 21.2% (inactive).

Take `CC(C)N1CCN(Cc2ccc(C#CC(C)(C)O)s2)CC1CCO` (stereo not drawn): the cell count in assay [1] worked out at 368 cells. For the same compound, the activation in assay [2] is 0.3% (inactive).

Take `COc1cc(/C=C(\NC(=O)c2ccccc2)C(=O)NCC(=O)O)c([N+](=O)[O-])cc1OC`: in assay [1], the cell count stood at 349 cells. The activation in assay [2] is -0.1% (inactive).

As to `CCCN1CCC(=O)N([C@H](CSc2ccc(C)cc2)CC(C)C)CC1`, in assay [1], the cell count turned out to be 328 cells. In assay [2], the activation is 5.1% (inactive).

As for `CC(C)(C)NC(=O)CSc1nncn1NCc1c(Cl)cccc1Cl`, the cell count in assay [1] is 294 cells. Further, in assay [2], the activation is -0.2% (inactive).

For the compound `COc1cc(/C=C/c2cc(OC(C)=O)c3ccccc3n2)c(OC(C)=O)c([N+](=O)[O-])c1`, the cell count in assay [1] was determined as 366 cells. Further, the activation in assay [2] is 0.2% (inactive).

Regarding `COc1ccc(OC)c(C2=Nn3c(nnc3-c3cccc(OC(C)C)c3)SC2)c1`, the cell count in assay [1] was determined as 301 cells. Moreover, in assay [2], the activation was -0.2% (inactive).

In assay [1], `CCOc1ccc(S(=O)(=O)Nc2ccc(C(=O)N3CCCC3)cc2)cc1C(N)=O` returned a cell count of 319 cells. Moreover, the activation in assay [2] is 0% (inactive).

As for `COc1cccc(C2/C(=C(\O)c3ccc4c(c3)OCCO4)C(=O)C(=O)N2CC2CCCO2)c1` (stereo not drawn), in assay [1], the cell count is 382 cells. Further, the activation in assay [2] is 0.2% (inactive).

In assay [1], `Fc1cccc(NCCc2c[nH]c3ccccc23)n1` registered a cell count of 334 cells. Further, the activation in assay [2] is -0.2% (inactive).

Consider `CCC1(C)Cc2c(sc3c2c(=O)n(C)c2nnc(SCCc4ccccc4)n32)CO1` (stereo not drawn), for which the cell count in assay [1] stood at 322 cells. Further, the activation in assay [2] was -0.2% (inactive).

In assay [1], `CC(C)(C)NC(=O)COC(=O)c1cc(Br)ccc1Cl` yielded a cell count of 284 cells. The activation in assay [2] is -0.3% (inactive).

`COc1ccccc1Cc1noc(COc2cccc(C)c2C)n1` gave a cell count in assay [1] of 384 cells. The activation in assay [2] was -0.1% (inactive).

For the compound `CCCCCCCCCCOC(=O)Cn1c(COc2ccccc2C)[n+](C)c2ccccc21`, in assay [1], the cell count is 386 cells. The activation in assay [2] is 17.1% (inactive).
